Calls of active or inactive are those of the source.
Tests used:
[1] = A549 cell viability effects, profiling panel, calcein-AM fluorescence, 48 h, basal (AID 1162); settings: higher = more signal
[2] = adipocyte viability effects, profiling panel, cell-based, 3T3-L1 adipocytes, calcein-AM fluorescence, 48 h, basal (AID 1163); settings: 3T3-L1 adipocytes viability, higher = more signal
[3] = HepG2 cell viability effects, profiling panel, calcein-AM fluorescence, 48 h, basal (AID 1164); settings: higher = more signal
[4] = MM1S cell viability effects, profiling panel, calcein-AM fluorescence, 48 h, basal (AID 1165); settings: higher = more signal;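 note: viability of MM1S multiple myeloma cells under basal unstimulated conditions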
[5] = basal RPMI8226 viability, no added stimulus, profiling panel, cell-based, calcein-AM fluorescence, 48 h, PK04 Diversity Set (AID 1166); settings: RPMI8226 myeloma viability, higher = more signal;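 note: cells grown under basal conditions without added stimulus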
[6] = basal HepG2 mitochondrial membrane potential changes, profiling panel, cell-based, JC-1 fluorescence, 24 h, 100 nL compound (AID 1167); settings: higher = more signal
[7] = basal 3T3-L1 adipocyte mitochondrial potential changes, profiling panel, cell-based, JC-1 fluorescence, 3T3-L1 adipocytes, 24 h, 100 nL compound (AID 1168); settings: JC-1 mitochondrial fluorescence, higher = more signal, called active from +8 up or from −8 down
[8] = basal RPMI8226 mitochondrial membrane potential changes, profiling panel, cell-based, JC-1 fluorescence, 24 h, 100 nL compound (AID 1169); settings: RPMI8226 myeloma, JC-1 mitochondrial potential fluorescence, higher = more signal
[9] = basal MM1S mitochondrial membrane potential changes, profiling panel, cell-based, JC-1 fluorescence, 24 h, 100 nL compound (AID 1170); settings: higher = more signal
[10] = A549 lung cancer cell viability effects, profiling panel, resazurin fluorescence, 24 h, PK04 Diversity Set (AID 1171); settings: higher = more signal, called active from +8 up or from −8 down
Note: test concentration not given here.

Row | Compound | z-score [1] | z-score [2] | z-score [3] | z-score [4] | z-score [5] | z-score [6] | z-score [7] | z-score [8] | z-score [9] | z-score [10]
1 | C=CCN1C(=O)[C@]2(O[C@H](CCO)[C@@H]([Si](C)(C)c3ccc(OC)cc3)[C@@H]2C)c2cc(NC(=O)[C@H](C)O)ccc21 | -1.18 | 0.449 | -1.92 | -2.85 | -4.33 | -1.55 | -0.612 (inactive) | -1.03 | -0.061 | -0.848 (inactive)
2 | COCCOC(=O)N1C(=O)[C@@]2(c3cc(C#CCNC(N)=O)ccc31)[C@H](c1ccccc1OCCO)N1[C@H](c3ccccc3)[C@H](c3ccccc3)OC(=O)[C@H]1[C@@H]2C(N)=O | -0.0052 | -0.131 | -0.617 | -0.456 | 0.0352 | -1.83 | 0.369 (inactive) | -0.115 | -1.08 | 0.0565 (inactive)
3 | CN(C)C(=O)[C@@]1(CCC(=O)OC(C)(C)C)N=C(c2ccc(OCCCO)cc2)O[C@H]1c1ccccc1 | -0.211 | 0.687 | -0.517 | 0.301 | -1.48 | 0.26 | -0.58 (inactive) | -1 | 0.279 | 0.107 (inactive)
4 | COCCCNC(=O)[C@@]1(C)c2ccccc2C(=O)N(Cc2cc(C(F)(F)F)cc(C(F)(F)F)c2)[C@H]1c1ccc(CO)cc1 | -0.0997 | -0.872 | 0.771 | 0.384 | -0.509 | 1.59 | 1.01 (inactive) | 0.222 | -0.668 | 0.545 (inactive)
5 | CC(C)C(=C=CC[C@@H](O)c1ccccc1OCCO)C[C@@H](O)c1ccccn1 | -0.158 | 0.0388 | -0.0925 | -0.757 | 0.0845 | -0.687 | -0.425 (inactive) | -0.0863 | -0.0458 | 0.248 (inactive)
6 | CC(=O)NCCCC[C@@H]1NC(=O)[C@@H]2C[C@H](C(=O)NCCCCN(C)C)[C@H](c3ccc(O)cc3)N2C1=O | 1.42 | -0.582 | 0.374 | 0.213 | 0.93 | 0.709 | 1.05 (inactive) | -0.293 | -0.504 | 0.854 (inactive)
7 | [N-]=[N+]=NCc1ccccc1C[C@]1(C(=O)NCC(O)CO)N=C(c2ccc(OCCCO)cc2)O[C@H]1c1ccccc1N=[N+]=[N-] (stereo not given in full) | -0.13 | 1.27 | -0.35 | -1.09 | -1.11 | 0.0849 | 1.19 (inactive) | -0.893 | -0.384 | 0.0953 (inactive)
8 | COCCOC(=O)N1C(=O)[C@@]2(c3cc(C#CCNC(N)=O)ccc31)[C@H](C(=O)N1CCN(c3ncccn3)CC1)[C@H]1C(=O)O[C@H](c3ccccc3)[C@H](c3ccccc3)N1[C@@H]2c1ccccc1OCCO | -0.246 | 1.24 | -0.539 | -0.648 | -0.876 | -1.43 | 1.29 (inactive) | -1.09 | -1.04 | 1.02 (inactive)
9 | C=CC[C@@]1(C(=O)N2CCOCC2)N=C(c2ccc(OCCCO)cc2)O[C@@H]1c1ccccc1N=[N+]=[N-] | -0.168 | 1.02 | 0.249 | -0.791 | -1.96 | 1.38 | 1.57 (inactive) | -0.97 | -1.71 | -0.915 (inactive)
10 | O=C1C[C@@](C(=O)NC2CC2)(c2ccc([N+](=O)[O-])cc2)[C@@H](c2ccc(CO)cc2)N1CC12CC3CC(CC(C3)C1)C2 | -1.14 | 0.781 | -1.94 | -2.07 | -3.09 | -0.881 | -0.199 (inactive) | -0.507 | -0.214 | -1.45 (inactive)
11 | CN(C)CCCCCCNC(=O)[C@H]1C[C@H]2C(=O)N[C@@H](CCCCN)C(=O)N2[C@H]1c1ccc(O)cc1 | -0.466 | 0.71 | 0.266 | -1.05 | -0.0908 | 0.758 | -0.935 (inactive) | -0.773 | 0.237 | 0.283 (inactive)
12 | O=C(CS)NCCCCCCNC(=O)[C@@H]1C[C@@H]2C(=O)N3CCC[C@H]3C(=O)N2[C@@H]1c1ccc(O)cc1 | -1.09 | 0.519 | -0.507 | 0.16 | 0.412 | -1.57 | -0.124 (inactive) | 0.653 | 0.0659 | -0.331 (inactive)
13 | COc1ccc([Si](C)(C)[C@@H]2[C@@H](CCn3cc([C@H](O)c4ccccc4)nn3)O[C@]3(C(=O)N(Cc4cccc(N5CCOC5=O)c4)c4ccccc43)[C@H]2C)cc1 | 1.6 | -0.392 | 1.31 | -2.15 | 0.274 | 1.84 | 2.73 (inactive) | -0.671 | -0.0958 | 0.181 (inactive)
14 | COc1cc(C(O)C2C=CC3C(=O)N(c4ccccc4)C(=O)C3N2Nc2ccc(C#N)cc2)cc(OC)c1OC (stereo not given) | -1.26 | 0.0434 | -0.272 | 0.0375 | -0.269 | -1.36 | -1.51 (inactive) | 0.433 | -0.314 | -0.404 (inactive)
15 | C=CC[C@]1(C(=O)N2CCOCC2)N=C(c2ccc(OCCCO)cc2)O[C@H]1c1ccccc1 | -0.211 | 0.117 | -0.539 | -1.11 | -2.07 | -0.0158 | -0.0689 (inactive) | -0.326 | -0.577 | 1.39 (inactive)
16 | N#Cc1ccc(NN2C(C(O)c3ccc([N+](=O)[O-])cc3)C=CC3C(=O)N(c4ccccc4)C(=O)C32)cc1 (stereo not given) | -1.14 | 0.0202 | -0.335 | -0.237 | -0.402 | -1.91 | -0.703 (inactive) | -0.993 | 0.0361 | 0.172 (inactive)
17 | CC(=O)NCCCC[C@@H]1NC(=O)[C@@H]2C[C@H](C(=O)NCCCCCCNC(=O)CS)[C@H](c3ccc(O)cc3)N2C1=O | -0.503 | -0.683 | 0.366 | 0.0337 | -0.66 | -0.638 | -0.744 (inactive) | -0.0931 | -0.795 | -0.363 (inactive)
18 | O=C/C=C/c1ccc2c(c1)OCO2 | 0.115 | 0.327 | 0.782 | -0.251 | 0.658 | 1.4 | -0.0743 (inactive) | 0.365 | 0.386 | -0.362 (inactive)
19 | COC(=O)C(CC#Cc1ccc2c(c1)[C@]1(C(=O)N2)[C@H](C(=O)NC[C@H](O)c2ccccc2)[C@H]2C(=O)O[C@H](c3ccccc3)[C@H](c3ccccc3)N2[C@@H]1c1ccc(OCCO)cc1)C(=O)OC | 1.07 | 0.55 | 0.0255 | -1.17 | 0.0736 | -1.06 | 1.04 (inactive) | -0.94 | -1.15 | 0.199 (inactive)
20 | CC(C)C[C@@H]1NC(=O)[C@H]2C[C@@H](C(=O)NCCCCCCNC(=O)CS)[C@@H](c3cccc(OCCO)c3)N2C1=O | 0.0674 | 0.466 | 0.696 | 0.118 | -0.0467 | -0.569 | 0.844 (inactive) | -0.404 | -0.343 | 0.0056 (inactive)
21 | C=CCC(OC(C)=O)[C@@H]1[C@@H](N(Cc2cccc3ccccc23)C(=O)c2ccc(C)cc2)c2cc(OCCCO)ccc2N1C(=O)Cc1ccc(OC)cc1 (stereo not given in full) | 1.77 | 1.14 | 1.97 | 0.621 | 0.943 | 1.77 | 0.696 (inactive) | 0.594 | -0.596 | 0.69 (inactive)
22 | [N-]=[N+]=NCc1ccccc1C[C@]1(C(=O)O)N=C(c2ccc(OCCCO)cc2)O[C@H]1c1ccccc1 | -0.755 | -0.4 | -0.509 | -1.19 | -0.388 | -1.62 | 0.336 (inactive) | -0.179 | 0.181 | 0.0055 (inactive)
23 | CC(C)C(=C=CC[C@H](O)c1ccccc1OCCO)C[C@H](O)c1ccccn1 | 0.82 | -0.27 | 1.33 | 0.198 | 0.0964 | 0.714 | 0.085 (inactive) | -0.332 | -1.3 | -0.607 (inactive)
24 | [N-]=[N+]=Nc1ccccc1C[C@]1(C(=O)NCCN2CCOCC2)N=C(c2ccc(OCCCO)cc2)O[C@H]1c1ccccc1 | -0.0454 | 0.0937 | -0.256 | -0.0793 | -0.26 | 0.771 | 0.00214 (inactive) | -0.309 | -0.777 | 1.24 (inactive)
25 | NCCCCCCNC(=O)[C@H]1C[C@H]2C(=O)NCC(=O)N2[C@H]1c1cccc(OCCO)c1 | 2.15 | -0.143 | 0.674 | -0.0318 | 0.554 | 2.48 | -0.194 (inactive) | -0.417 | 0.535 | 1.34 (inactive)
26 | COC(=O)[C@@]1(Cc2ccccc2N=[N+]=[N-])COC(c2ccc(OCCCO)cc2)=N1 | -0.851 | -1.01 | -0.388 | -3.53 | -2.82 | -0.472 | -0.605 (inactive) | -0.125 | -0.0849 | 0.468 (inactive)
27 | O=C1O[C@H](c2ccccc2)[C@H](c2ccccc2)N2[C@H]1[C@@H](C(=O)NC[C@H](O)c1ccccc1)[C@]1(C(=O)Nc3ccc(C#CCCO)cc31)[C@H]2c1ccc(O)cc1 | 0.102 | 1.09 | -0.975 | 0.245 | -0.155 | -0.72 | 0.0782 (inactive) | 0.626 | 0.000313 | 0.024 (inactive)
28 | CCOC(=O)C1=CC[C@@H](c2ccccc2)N(S(=O)(=O)c2ccc(C)cc2)[C@H]1C(=O)OCC | -0.613 | -0.467 | -0.111 | 0.884 | 0.0651 | 3 | 0.252 (inactive) | -0.619 | -1.24 | 0.706 (inactive)
29 | CC(C)OC(=O)CC(=O)CC(O)c1ccc(C#N)cc1 (stereo not given) | 0.633 | 0.612 | 1.01 | 0.526 | -0.116 | 0.615 | 0.497 (inactive) | -0.0971 | -1.44 | 0.617 (inactive)
